In PubChem BioAssay (NCATS):
Several values for one entry are separate records, joined by “and”; a condition that tells them apart may be missing. Equal values may be shown once. Records with an inconclusive call do not appear. Activity calls are given as the source filed them. Calls follow the shape of the dose curve; as a rule, active = well fitted inhibition curve with a large enough effect in the repeat runs; inconclusive = weak or mixed curves; inactive = no such curve, though single readings can be large or run the other way.

The compounds below were run against Cytochrome P450 2C9 (Homo sapiens) (UniProt P11712) (assay: Cytochrome P450 family 2 subfamily C member 9 (CYP2C9) small molecule antagonists: luciferase biochemical (cell-free) qHTS assay (AID 1645842; also: nearly all actives have a fitted effect of over 55% in size)). Details: P450-Glo CYP2C9 enzyme assay, luciferin luminescence; series mostly up to 57.4 µM; activity change, negative = inhibition: at the top concentration.
Chain of Cytochrome P450 2C9 (Homo sapiens) (P11712 whole entry, looked up): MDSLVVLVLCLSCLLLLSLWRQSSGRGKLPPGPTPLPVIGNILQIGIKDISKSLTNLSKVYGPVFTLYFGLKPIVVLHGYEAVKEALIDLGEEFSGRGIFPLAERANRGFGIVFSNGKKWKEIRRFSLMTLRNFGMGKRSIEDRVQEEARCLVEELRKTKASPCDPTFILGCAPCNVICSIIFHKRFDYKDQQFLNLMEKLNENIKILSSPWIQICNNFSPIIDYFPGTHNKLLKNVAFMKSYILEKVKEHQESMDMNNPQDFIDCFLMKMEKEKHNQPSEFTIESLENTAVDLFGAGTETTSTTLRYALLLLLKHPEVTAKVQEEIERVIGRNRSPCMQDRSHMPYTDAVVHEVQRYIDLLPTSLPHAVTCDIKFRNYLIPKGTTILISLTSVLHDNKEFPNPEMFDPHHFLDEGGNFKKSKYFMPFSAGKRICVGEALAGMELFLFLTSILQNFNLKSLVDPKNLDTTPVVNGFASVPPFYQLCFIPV
Procedure: National Center for Advancing Translational Sciences [NCATS] Assay Overview: Cytochrome P450 (CYP) enzymes are membrane-bound hemeproteins that play a key role in metabolism of drugs and xenobiotics. Assaying the effect of chemicals on CYP isozymes is useful to minimize the adverse drug reactions and toxicities in drug development process. Chemical compounds were tested for their effect on CYP enzyme activities by using P450-Glo (TM) screening systems (Promega Corporation, Madison, WI). These systems provide a luminescent method containing proluciferin substrates and are converted to luciferin products by CYP isozymes. The luciferin products formed are detected with a luciferin detection reagent, and the amount of light produced is proportional to CYP activity. P450-Glo (TM) CYP2C9 screening system (Catalog. No. V9790) was used to detect the compounds that interfere in CYP2C9 activity.
Assay Protocol Summary: Two ul of enzyme-substrate mix supplemented with 0.4% Bovine Serum Albumin was dispensed into medium binding white/solid 1536-well plates (Greiner Bio-One North America Inc., Monroe, NC) using a Flying Reagent Dispenser (FRD, Aurora Discovery, San Diego, CA). […] The assay plates were incubated at room temperature for 10 min. Then 2 ul of NADPH regeneration solution was added to each well of the assay plates using an FRD and incubated at 37C for 1 h. The reaction was stopped by adding 4 ul of detection reagent using an FRD and after 20 min incubation at room temperature, the luminescence signal was measured using a ViewLux plate reader (Perkin Elmer, Shelton, CT). Data were expressed as relative luminescence units.
% is scaled to controls: 0 for no effect and ±100 for the full control effect; potency is read from the fitted curve at half-maximal effect.

SMILES	activity change, negative = inhibition	Potency
CC(C)Cn1cnc2c(N)nc3ccccc3c21	2.02% [at 23.9 µM] (inactive)	–
CN1CCN(c2c(F)cc3c(=O)c(C(=O)O)cn4c3c2OCN4C)CC1	6.91% [at 23.9 µM] (inactive)	–
COc1cc(NCc2ccc3nc(N)nc(N)c3c2C)cc(OC)c1OC	–	12.3 µM (active)
CC(N)C12CC3CC(CC(C3)C1)C2 (stereo not given)	15% (inactive)	–
O=C(NCC1CN(c2ccc(N3CCOCC3=O)cc2)C(=O)O1)c1ccc(Cl)s1 (stereo not given)	–	8.71 µM (active) and 3.79 µM (active)
COc1cccc(N(C)C(=S)Oc2ccc3c(c2)CCCC3)n1	-25% (inactive)	–
COc1ccc2c(c1)c(CC(=O)OCC(=O)O)c(C)n2C(=O)c1ccc(Cl)cc1	-17% (inactive)	–
COC(c1ccccc1)(c1ccccc1)[C@H](Oc1nc(C)cc(C)n1)C(=O)O	9.75% (inactive)	–
Nc1ccc(S(=O)(=O)Nc2ccccn2)cc1	38.6% (inactive)	–
COc1cnc(NS(=O)(=O)c2ccc(N)cc2)nc1	11.6% (inactive)	–
O=C(O)c1cc(=O)[nH]c(=O)[nH]1	–	inactive
NC(=O)N1c2ccccc2CC(=O)c2ccccc21	4.68% (inactive)	–
COc1ccc2cc3[n+](cc2c1OC)CCc1cc2c(cc1-3)OCO2	-3.37% (inactive)	–
O=S(=O)(c1cccc2cnccc12)N1CCCNCC1	-18.1% (inactive)	–
COc1c(N2CCNC(C)C2)c(F)cc2c(=O)c(C(=O)O)cn(C3CC3)c12 (stereo not given)	–	inactive
CC(C)(Sc1cc(C(C)(C)C)c(O)c(C(C)(C)C)c1)Sc1cc(C(C)(C)C)c(O)c(C(C)(C)C)c1	-5.24% (inactive)	–
COc1nc(N)nc2c1ncn2[C@@H]1O[C@H](CO)[C@@H](O)[C@@H]1O	–	inactive
N[C@@H](C(=O)N[C@@H]1C(=O)N2C(C(=O)O)=C(Cl)CS[C@H]12)c1ccccc1	11.4% [at 11.5 µM] (inactive)	–
CNS(=O)(=O)Cc1ccc2[nH]cc(CCN(C)C)c2c1	2.12% (inactive)	–
CCOC(=O)c1ccc(C#Cc2ccc3c(c2)C(C)(C)CCS3)nc1	6.43% (inactive)	–

SMILES	activity change, negative = inhibition	Potency
CC(=O)Oc1ccccc1C(=O)Nc1ncc([N+](=O)[O-])s1	–	2.75 µM (active)
CCOC(=O)[C@H](CCc1ccccc1)N[C@H]1CS[C@H](c2cccs2)CN(CC(=O)O)C1=O	–	inactive
COCCCOc1cc(C[C@@H](C[C@H](N)[C@@H](O)C[C@H](C(=O)NCC(C)(C)C(N)=O)C(C)C)C(C)C)ccc1OC	2.5% (inactive)	–
Cn1nnc2c(C(N)=O)ncn2c1=O	5.31% (inactive)	–
O=C(O)c1ccc(-n2nc(-c3ccccc3O)nc2-c2ccccc2O)cc1	4.56% (inactive)	–
O=NN(CCCl)C(=O)NC1CCCCC1	8.45% (inactive)	–
O=C(O)CSCC(=O)NC1CCSC1=O (stereo not given)	13.1% (inactive)	–
CNS(=O)(=O)CCc1ccc2[nH]cc(C3CCN(C)CC3)c2c1	3.58% (inactive)	–
NC(=O)c1cccnc1	8% (inactive)	–
CCCCOc1ccc(CC(=O)NO)cc1	–	17.4 µM (active)
O=c1cc(O)c(Cl)c[nH]1	13.9% (inactive)	–
Cc1cccc(N(C)C(=S)Oc2ccc3ccccc3c2)c1	–	11 µM (active)
CC(=O)[C@H]1CC[C@H]2[C@@H]3CC=C4C[C@@H](O)CC[C@]4(C)[C@H]3CC[C@]12C	-1.15% (inactive)	–
C[C@@H](NCCCc1cccc(C(F)(F)F)c1)c1cccc2ccccc12	–	26.8 µM (active)
CNNCc1ccc(C(=O)NC(C)C)cc1	-11.4% (inactive)	–
CC(C)(C#N)c1cc(Cn2cncn2)cc(C(C)(C)C#N)c1	–	6.17 µM (active)
CCCc1cc(C(N)=S)ccn1	5.82% (inactive)	–
NC1(c2ccc(-c3nc4ccn5c(=O)[nH]nc5c4cc3-c3ccccc3)cc2)CCC1	4.54% (inactive)	–
CC(C)OC(=O)OCOP(=O)(CO[C@H](C)Cn1cnc2c(N)ncnc21)OCOC(=O)OC(C)C	-17.8% (inactive)	–
S=P(N1CC1)(N1CC1)N1CC1	–	36.4 µM (active)
